L3MBTL1 inh: blocks human L3MBTL1. Potency, µM (top dose mostly 57.1 µM), most hits filed as inhibitors. actives 0.66% (n = 230,000). AlphaScreen L3MBTL1–H3K9me1 peptide binding; note: nearly all actives have a fitted effect of over 60% in size
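First, the protein-peptide complex forms for 30 min at room temperature (L3MBTL1 50 nM, biotinylated H3K9me1 peptide 75 nM). Next, compounds are pin-transferred and incubated 30 min. Finally, AlphaScreen beads are added and read after 30 min.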
RECQ1 inh-1: blocks DNA unwinding by human RECQ1. actives 0.54% (n = 240,000). RECQ1 DNA unwinding, red fluorescence kinetic read. P46063. AID 2549. Potency, µM (titrated, usually from 57.3 µM), actives largely listed as inhibitors; note: nearly all actives have a fitted effect of over 30% in size
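50 nM RECQ1T1 preincubated 15 min with compound in Tris pH 8.0 buffer with MgCl2, DTT, Tween-20 and 2.5 ug/ml poly(dI-dC); started with 200 nM TAMRA/BHQ-2 forked duplex and 2 mM ATP. Unwinding read as fluorescence (525/598 nm), two reads 2 h apart.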
RGS12 GoLoco inh: blocks human Gai1 binding to RGS12 GoLoco peptide, red readout. Gai1:RGS12 GoLoco peptide FP, rhodamine, 10 min. P63096. Potency, µM (highest dose often 61.6 µM), hits mostly inhibitors. actives 0.44% (n = 230,000); active = well fitted inhibition curve with a large enough effect, not every such curve was filed as active; inactive = no such curve, though single readings can be large or run the other way; note: nearly all actives have a fitted effect of over 30% in size
Target sequence (P63096 whole entry, looked up): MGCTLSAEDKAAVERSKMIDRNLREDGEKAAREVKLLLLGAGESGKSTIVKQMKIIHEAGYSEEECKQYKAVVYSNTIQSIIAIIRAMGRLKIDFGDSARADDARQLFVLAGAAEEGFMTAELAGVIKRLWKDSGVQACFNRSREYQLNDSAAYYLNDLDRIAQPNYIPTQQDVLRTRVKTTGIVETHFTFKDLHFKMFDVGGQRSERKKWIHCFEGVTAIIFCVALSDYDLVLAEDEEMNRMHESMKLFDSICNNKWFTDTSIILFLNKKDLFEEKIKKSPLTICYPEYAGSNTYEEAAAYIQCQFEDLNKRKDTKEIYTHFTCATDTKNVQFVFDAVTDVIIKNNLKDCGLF
BLM inh: inhibitors of human Bloom syndrome helicase BLM; P54132; recombinant BLM DNA unwinding, fluorescence dequenching; actives 0.2% (n = 350,000); Potency, µM (series often up to 56.1 µM), usual class: inhibitors; note: nearly all actives have a fitted effect of over 35% in size
KDM4E inh: JMJD2E (human) inhibition. Potency, µM (doses to about 57.1 µM), most hits filed as inhibitors. JMJD2E catalytic domain, FDH-coupled NADH fluorescence (FDH is formaldehyde dehydrogenase). actives 1.6% (n = 230,000); active = well fitted inhibition curve with a large enough effect, not every such curve was filed as active; inconclusive = small, poorly fitted or top-dose-only effect, or another doubt; inactive = no such curve, though single readings can be large or run the other way; note: nearly all actives have a fitted effect of over 50% in size
APE1 inh: inhibitors of human APE1 endonuclease; AID 2517; actives 0.35% (n = 350,000); recombinant APE1, TAMRA/BHQ-2 abasic DNA cleavage fluorescence; P27695; Potency, µM (titrated, usually from 65.8 µM), hits mostly inhibitors; note: nearly all actives have a fitted effect of over 55% in size
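Substrate: short duplex with […] THF abasic site, 5'-TAMRA and 3'-BHQ-2, 50 nM final. APE1 at 0.75 nM, preincubated 15 min RT with compound. Fluorescence increase from first to third read measured activity.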
RECQ1 conf: confirmation of human RECQ1 helicase inhibitors | AID 2708 | shares compounds with RECQ1 inh-1 | RECQ1 helicase DNA unwinding, fluorescence | Potency, µM (titrated, usually from 229 µM), actives largely listed as inhibitors | actives 28% (n = 610); note: nearly all actives have a fitted effect of over 45% in size
ADP FP counter: ADP displacement flagged in RECQ1 inhibitor counter-screen; shares compounds with RECQ1 inh-1; ADP fluorescence polarization displacement counterscreen; Potency, µM (series often up to 228 µM), hits mostly inhibitors; actives 27% (n = 530); note: nearly all actives have a fitted effect of over 45% in size
RECQ1 inh-2: blocks human RECQ1 DNA unwinding | Potency, µM (doses to about 119 µM), hits mostly inhibitors | actives 15% (n = 1,100) | shares compounds with RECQ1 inh-1 | recombinant RECQ1 DNA unwinding, red fluorescence | AID 504841; note: nearly all actives have a fitted effect of over 50% in size
Each line names hits and unclear results; the compound was inactive in the other large screens (follow-up assays come after a bar, where shown). Only a selection was taken, and hits are over-represented in it overall. Unless noted, calls come from the whole dose curve; as a rule, active = well fitted curve in the direction sought with a large enough effect; inconclusive = small, poorly fitted or top-dose-only effect, or another doubt; inactive = no such curve, though single readings can be large; an effect the other way counts as inactive or inconclusive.

CCN(CC)c1nn2c(=O)c(C(=O)NCc3ccc(F)cc3)cnc2s1	none (no result: L3MBTL1 inh, RECQ1 inh-1, RGS12 GoLoco inh, KDM4E inh, APE1 inh)
O=C(O)CCCCn1c(SCc2ccccc2Cl)nc2ccsc2c1=O	none (no result: L3MBTL1 inh) | RECQ1 conf inactive | ADP FP counter inactive
CCN(CC)CCn1c(-c2ccccc2)nc2c(NCCO)nc(C)nc21	KDM4E inh inconclusive (no result: L3MBTL1 inh)
COc1ccccc1CN1C(=O)c2cccc3cccc(c23)C1=O	RECQ1 inh-1 25µM, KDM4E inh inconclusive | RECQ1 inh-2 inactive
O=C(NCCO)c1ccc2nc(-c3ccco3)c(-c3ccco3)nc2c1	KDM4E inh inconclusive, APE1 inh inconclusive (no result: L3MBTL1 inh)
CC1Cn2c(C(=O)NCc3cccc(Br)c3)cc3cccc(c32)S1 (stereo not drawn)	none (no result: L3MBTL1 inh, RECQ1 inh-1, RGS12 GoLoco inh, KDM4E inh, APE1 inh)
Cc1cc(NC(=O)CCSc2ccccc2)ccc1Br	RECQ1 inh-1 3.5µM | RECQ1 inh-2 inactive
COC(=O)c1c(NC(=O)c2nc(SC)ncc2Cl)sc2c1CCCC2	none (no result: L3MBTL1 inh, RECQ1 inh-1, RGS12 GoLoco inh, KDM4E inh, APE1 inh)
Cc1ccc(-c2ccc(C3C(C#N)=C(N)Oc4n[nH]c(C)c43)o2)cc1 (stereo not drawn)	RECQ1 inh-1 14µM, BLM inh inconclusive, KDM4E inh inconclusive, APE1 inh inconclusive | RECQ1 inh-2 inactive
CC(C)Oc1ccc(CNC(=O)Cc2ccc(NC(=O)N3CCSc4ncccc43)cc2)cc1	none (no result: L3MBTL1 inh, RECQ1 inh-1, RGS12 GoLoco inh, KDM4E inh, APE1 inh)
COC(=O)Nc1ccc(S(=O)(=O)N2CCCCC2C(=O)NCc2ccco2)cc1 (stereo not drawn)	none (no result: L3MBTL1 inh) | RECQ1 conf inactive | ADP FP counter inactive
CN1CCc2c(sc3c2C(=O)NC(c2ccccc2)N3)C1 (stereo not drawn)	KDM4E inh inconclusive
Cc1ccccc1CN1CCCN(CC(=O)Nc2c(C)cccc2C)S1(=O)=O	none (no result: L3MBTL1 inh, RECQ1 inh-1, RGS12 GoLoco inh, KDM4E inh, APE1 inh)
O=C(NCCC1=CCCCC1)C(=O)NCc1ccccc1	none
O=C(O)c1ccc(NC(CSCc2ccc(F)cc2)C(=O)O)c([N+](=O)[O-])c1 (stereo not drawn)	none (no result: L3MBTL1 inh) | RECQ1 conf inactive | ADP FP counter inactive
CCOC(=O)c1cc2c(=O)n3ccccc3nc2n(Cc2ccco2)c1=NC(=O)c1ccc(OC)cc1	L3MBTL1 inh inconclusive, RECQ1 inh-1 inconclusive, BLM inh inconclusive, KDM4E inh inconclusive | RECQ1 inh-2 inactive
C=CC[C@@H]1C=C[C@@H](O/N=C\C[C@@H]2C=C[C@H](OC(C)=O)[C@H](COC(C)=O)O2)[C@@H](CO)O1	none (no result: L3MBTL1 inh, RGS12 GoLoco inh, KDM4E inh)
CC1CCCCC1NC(=S)NC(=O)c1ccccc1Br (stereo not drawn)	RECQ1 inh-1 40µM | RECQ1 inh-2 inactive
COc1ccc(NC(=O)/C(Cl)=C(/Cl)S(=O)Cc2ccc(Cl)cc2)cn1 (stereo not drawn)	RECQ1 inh-1 35µM | RECQ1 inh-2 inactive
C#CCNC(=O)C1=C[C@H](c2cn(C(C)=O)c3ccccc23)C[C@H](OCc2ccc(CO)cc2)O1	KDM4E inh inconclusive
COc1cc(/C=C(\C#N)C(=O)N2CCCCC2)ccc1O	none (no result: RECQ1 inh-1, RGS12 GoLoco inh, KDM4E inh)
N[C@](CC1c2ccccc2Oc2ccccc21)(C(=O)O)[C@@H]1C[C@@H]1C(=O)O	none (no result: L3MBTL1 inh)
CCCN(C(=O)c1ccc([N+](=O)[O-])c(C)c1)c1c(N)n(Cc2ccccc2)c(=O)[nH]c1=O	none (no result: RECQ1 inh-1, RGS12 GoLoco inh, BLM inh, KDM4E inh)
ClCC1CSC(=NC23CC4CC(CC(C4)C2)C3)O1 (stereo not drawn)	none
Cc1ccccc1N=C/C=C1\N(C)c2ccccc2C1(C)C	RECQ1 inh-1 inconclusive, KDM4E inh inconclusive, APE1 inh inconclusive (no result: L3MBTL1 inh) | RECQ1 inh-2 inactive
N#Cc1c(-c2ccco2)cc(-c2ccccc2)[nH]c1=O	RECQ1 inh-1 22µM, BLM inh inconclusive, KDM4E inh inconclusive, APE1 inh 32µM (no result: L3MBTL1 inh) | RECQ1 conf inconclusive | ADP FP counter inconclusive
